# B1: unnamed (peptide)
# chain: ISNFVPPNLPMRRFK
# Tests used:
# Assay in all cases: SPOT peptide array binding signal intensity (averaged, normalized) (arbitrary units (background-subtracted, floor 0; scale differs between SH3 domains)); higher = stronger binding of the SH3 domain to the peptide
# CaNbp2 = biological target: CaNbp2
# Method: (§1)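 GST-tagged SH3 domains from S. cerevisiae (Sc), A. gossypii (Ag), C. albicans (Ca) and S. pombe (Sp) were incubated at 10 ug/ml overnight at 4 C on cellulose SPOT membranes carrying 292 synthetic 15-mer peptides mined from the S. cerevisiae proteome (cysteines replaced by serines). Binding was detected with anti-GST antibody, HRP secondary and chemiluminescence, quantified with Genespotter, and reported as normalized spot intensities averaged over biological replicates.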
# CaRvs167 = biological target: CaRvs167
# Method: as §1
# CaRvs167-3 = biological target: CaRvs167-3
# Method: as §1
# CaSho1 = biological target: CaSho1
# Method: as §1
# CaSla1-D1-D2 = biological target: CaSla1-D1-D2
# Method: as §1
# CaSla1-D3 = biological target: CaSla1-D3
# Method: as §1
# ScAbp1 = biological target: ScAbp1
# Method: as §1
# ScBbc1 = biological target: ScBbc1
# Method: as §1
# ScBem1-D1 = biological target: ScBem1-D1
# Method: as §1
# ScBzz1-D1 = biological target: ScBzz1-D1
# Method: as §1
# ScBzz1-D2 = biological target: ScBzz1-D2
# Method: as §1
# ScCyk3 = biological target: ScCyk3
# Method: as §1
# ScFus1 = biological target: ScFus1
# Method: as §1
# ScHof1 = biological target: ScHof1
# Method: as §1
# ScHse1 = biological target: ScHse1
# Method: as §1
# ScLsb1 = biological target: ScLsb1
# Method: as §1
# ScLsb2 = biological target: ScLsb2
# Method: as §1
# ScLsb3 = biological target: ScLsb3
# Method: as §1
# ScLsb4 = biological target: ScLsb4
# Method: as §1
# ScMyo3 = biological target: ScMyo3
# Method: as §1
# ScMyo5 = biological target: ScMyo5
# Method: as §1
# ScNbp2 = biological target: ScNbp2
# Method: as §1
# ScPex13 = biological target: ScPex13
# Method: as §1
# ScRvs167 = biological target: ScRvs167
# Method: as §1
# ScSho1 = biological target: ScSho1
# Method: as §1
# ScSla1-D1-D2 = biological target: ScSla1-D1-D2
# Method: as §1
# ScSla1-D3 = biological target: ScSla1-D3
# Method: as §1
# SpAbp1-D1 = biological target: SpAbp1-D1
# Method: as §1
# SpBbc1 = biological target: SpBbc1
# Method: as §1
# SpBzz1-D1 = biological target: SpBzz1-D1
# Method: as §1
# SpBzz1-D2 = biological target: SpBzz1-D2
# Method: as §1
# SpCyk3 = biological target: SpCyk3
# Method: as §1
# SpHof1 = biological target: SpHof1
# Method: as §1
# SpHof1-2 = biological target: SpHof1-2
# Method: as §1
# SpHof1-3 = biological target: SpHof1-3
# Method: as §1
# SpHse1 = biological target: SpHse1
# Method: as §1
# SpLsb1 = biological target: SpLsb1
# Method: as §1
# SpLsb4 = biological target: SpLsb4
# Method: as §1
# SpMyo1 = biological target: SpMyo1
# Method: as §1
# SpNbp2 = biological target: SpNbp2
# Method: as §1
# SpPex13 = biological target: SpPex13
# Method: as §1
# SpRvs167 = biological target: SpRvs167
# Method: as §1
# SpSla1-D1-D2 = biological target: SpSla1-D1-D2
# Method: as §1
# SpSla1-D3 = biological target: SpSla1-D3
# Method: as §1
binder,measurement,setting,value
B1,SPOT peptide array binding signal intensity,CaNbp2,103
same,SPOT peptide array binding signal intensity,CaRvs167,571
same,SPOT peptide array binding signal intensity,CaRvs167-3,6.25
same,SPOT peptide array binding signal intensity,CaSho1,49.5
same,SPOT peptide array binding signal intensity,CaSla1-D1-D2,1000
same,SPOT peptide array binding signal intensity,CaSla1-D3,250
same,SPOT peptide array binding signal intensity,ScAbp1,44
same,SPOT peptide array binding signal intensity,ScBbc1,130
same,SPOT peptide array binding signal intensity,ScBem1-D1,13
same,SPOT peptide array binding signal intensity,ScBzz1-D1,29.5
same,SPOT peptide array binding signal intensity,ScBzz1-D2,63
same,SPOT peptide array binding signal intensity,ScCyk3,5.5
same,SPOT peptide array binding signal intensity,ScFus1,17
same,SPOT peptide array binding signal intensity,ScHof1,8.75
same,SPOT peptide array binding signal intensity,ScHse1,122
same,SPOT peptide array binding signal intensity,ScLsb1,393
same,SPOT peptide array binding signal intensity,ScLsb2,372
same,SPOT peptide array binding signal intensity,ScLsb3,7910
same,SPOT peptide array binding signal intensity,ScLsb4,2470
same,SPOT peptide array binding signal intensity,ScMyo3,17.2
same,SPOT peptide array binding signal intensity,ScMyo5,1.5
same,SPOT peptide array binding signal intensity,ScNbp2,198
same,SPOT peptide array binding signal intensity,ScPex13,1760
same,SPOT peptide array binding signal intensity,ScRvs167,1610
same,SPOT peptide array binding signal intensity,ScSho1,85.5
same,SPOT peptide array binding signal intensity,ScSla1-D1-D2,367
same,SPOT peptide array binding signal intensity,ScSla1-D3,184
same,SPOT peptide array binding signal intensity,SpAbp1-D1,26
same,SPOT peptide array binding signal intensity,SpBbc1,36.5
same,SPOT peptide array binding signal intensity,SpBzz1-D1,748
same,SPOT peptide array binding signal intensity,SpBzz1-D2,3
same,SPOT peptide array binding signal intensity,SpCyk3,8
same,SPOT peptide array binding signal intensity,SpHof1,51.8
same,SPOT peptide array binding signal intensity,SpHof1-2,41
same,SPOT peptide array binding signal intensity,SpHof1-3,22
same,SPOT peptide array binding signal intensity,SpHse1,86
same,SPOT peptide array binding signal intensity,SpLsb1,236
same,SPOT peptide array binding signal intensity,SpLsb4,6240
same,SPOT peptide array binding signal intensity,SpMyo1,31.2
same,SPOT peptide array binding signal intensity,SpNbp2,13
same,SPOT peptide array binding signal intensity,SpPex13,57.5
same,SPOT peptide array binding signal intensity,SpRvs167,1440
same,SPOT peptide array binding signal intensity,SpSla1-D1-D2,69
same,SPOT peptide array binding signal intensity,SpSla1-D3,32

# Reference: the supplement of paper PMC4466140
